Bioassay records deposited in PubChem BioAssay by several laboratories.
BJeLR lethal – kills HRASV12-expressing BJeLR cells | actives 0.17% (n = 300,000) | BJeLR (HRASV12) viability, CellTiter-Glo ATP luminescence, 48 h | inhibition, % (no concentration beside the values); in the data active means inhibition above about 50%
PrPC TRFRET – cell surface PrPC inhibition, primary TR-FRET screen; AID 720596; TR-FRET read-out; inhibition, % at 13.8 µM; P04156; actives 0.43% (n = 370,000); in the data active means inhibition above about 24%; further: 0% = median of the test wells and 100% = reference compound wells
PrP UTR inh – suppresses PrP 5' UTR mRNA reporter expression; actives 0.35% (n = 340,000); inhibition, % (test concentration not listed); AID 488862; cell-based PrP 5' UTR mRNA reporter, plate reader; in the data active means inhibition above about 52%; further: 0 = median of the neutral control wells
FBA Mtb inh – inhibits M. tuberculosis FBA enzyme; purified M. tuberculosis FBA, fluorescence read-out; inhibition, % at 1 µM; actives 2.3% (n = 360,000); AID 588726; in the data active means inhibition above about 27%;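 further: 0% = vehicle and 100% = reference inhibitor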
Target sequence (P9WQA3 whole entry, looked up): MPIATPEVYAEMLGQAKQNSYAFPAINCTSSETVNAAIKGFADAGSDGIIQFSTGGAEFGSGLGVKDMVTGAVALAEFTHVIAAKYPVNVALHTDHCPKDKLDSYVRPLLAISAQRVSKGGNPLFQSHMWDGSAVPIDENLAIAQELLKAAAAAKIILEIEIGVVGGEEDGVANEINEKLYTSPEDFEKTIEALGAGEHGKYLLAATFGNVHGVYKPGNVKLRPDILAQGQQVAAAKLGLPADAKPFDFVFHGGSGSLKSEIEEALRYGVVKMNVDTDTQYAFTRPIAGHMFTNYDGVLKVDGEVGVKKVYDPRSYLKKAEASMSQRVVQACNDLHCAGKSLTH
GDH-TPI inh – counter-screen for M. tuberculosis FBA inhibitors: GDH-TPI coupled enzymes; GDH-TPI coupled enzyme counterscreen, NADH absorbance; inhibition, % at 4.8 µM; actives 1.2% (n = 360,000); AID 588335; in the data active means inhibition above about 30%;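 further: 0% = DMSO wells and 100% = wells lacking the enzyme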
PfHsp40 rescue – rescue of PfHsp40-mediated yeast toxicity; growth rescue, % at 12.5 µM; actives 0.68% (n = 340,000); S. cerevisiae expressing PfHsp40, growth rescue, ATP luminescence; in the data active means growth rescue above about 28%, passing the limit was not always enough;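 further: yeast W303a lacking pdr1 and pdr3 grown in galactose medium; growth measured after three days at 30 °C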
PrP UTR cherry – prion 5' UTR mRNA inhibition, cherry-pick retest; cell-based prion protein 5' UTR reporter, plate reader; actives 48% (n = 1,100); AID 504592; inhibition, % at 2.5 µM; shares compounds with PrP UTR inh; in the data active means inhibition above about 54%
The depositor's hits bear a star; · = not tested or not shown. Rows were chosen to be rich in hits. Some 4.5% of all compounds tested hit in one or more screens of this group.

SMILES	BJeLR lethal	PrPC TRFRET	PrP UTR inh	FBA Mtb inh	GDH-TPI inh	PfHsp40 rescue	PrP UTR cherry
O=C(N/N=C/c1ccc(Cl)cc1)c1ccc2c(c1)OCO2	5	15	-45	2	14	0	·
Oc1c(Br)cc(Br)cc1CNc1cccc2cccnc12	6	-19	-25	-3	14	1	·
O=C1CC(C(=O)Nc2cc(Cl)ccc2Cl)n2ncnc2N1 (stereo not given)	-3	8	78*	2	-2	0	-47
Cc1ccc(C(=O)NCCCn2ccnc2)o1	10	0	73*	6	7	-2	-11
CN(Cc1ccccc1)C(=O)c1ccc(NC(=O)Cc2ccc(NC(=O)C3CCCN(C(=O)C4CC4)C3)cc2)cc1 (stereo not given)	·	-3	86*	-2	4	2	-11
COc1ccc(CCNc2ccc(C(=O)O)cc2[N+](=O)[O-])cc1OC	7	-28	62*	-7	5	0	10
CN(C)c1ccc(NC(=S)c2ccccn2)cc1	13	-5	83*	2	3	3	80*
O=C(NNS(=O)(=O)c1ccc(F)cc1)c1ccccc1F	3	0	-25	-3	-17	-1	·
COc1cc2c(cc1NCc1ccc3c(c1)OCO3)oc1ccccc12	7	6	-10	21	15	0	·
O=C(C1CC(=O)N(c2ccc3c(c2)OCCO3)C1)N1CCN(Cc2ccccc2F)CC1 (stereo not given)	·	7	86*	-1	5	0	-9
Cc1ccc(C(=O)c2cc([N+](=O)[O-])ccc2N2CCCCC2)cc1	39	2	56*	-6	14	1	86*
O=C(O)CSCC(=O)Nc1ccc(C2CCCCC2)cc1	-11	4	53*	2	-10	2	54*
C[C@H]1CCC/C=C/[C@@H]2C[C@H](O)C[C@H]2[C@H](O)[C@H](S(=O)c2ccc(O)cc2)CC(=O)O1 (stereo not given in full)	·	89*	86*	0	2	0	69*
COc1cc(/C=N/O)ccc1OCc1ccc(C(=O)O)cc1	14	-2	88*	3	4	-1	91*
CCOC(=O)c1cc(-c2ccncc2)nc2c1c(C)nn2C	2	-17	-15	13	0	3	·
COc1ccc(Nc2oc(-c3ccccc3)nc2C#N)cc1	-9	-2	-49	3	7	1	·
COC(=O)C1=CO[C@@H](O[C@@H]2O[C@H](CO)[C@@H](O)[C@H](O)[C@H]2O)C2C1C=C[C@@]2(O)CO (stereo not given in full)	·	0	76*	5	5	0	-29
CC(C)Nc1nnc(SCC(=O)N2CCN(C(=O)c3ccco3)CC2)s1	·	5	-85	1	-8	-1	·
O=C(O)CCCc1ccc2c(c1)CCc1ccccc1-2	-8	-3	65*	2	1	185*	75*
C[C@H]1CCC/C=C/[C@@H]2C[C@H](O)C[C@H]2[C@@H](O)/C=C/C(=O)O1	·	93*	86*	5	6	-1	91*
COc1ccc(Cn2cc(COC(=O)NCC(C)C)nn2)cc1	·	-8	·	·	·	·	·
COC(=O)[C@H](Cc1ccccc1)N(Cc1cn(Cc2ccccc2)nn1)S(=O)(=O)c1ccccc1Br	·	-1	·	·	·	·	·
CN1Cc2nnn(Cc3ccccc3)c2-c2cc(N3CCCC3)ccc2S1(=O)=O	·	3	·	·	·	·	·
C[C@H](CO)N1C[C@H](C)[C@@H](CN(C)C(=O)Nc2ccc3c(c2)OCCO3)OCc2cn(nn2)CCCC1=O	·	-3	·	·	·	·	·
O=C(O)c1cccc(NCc2cccnc2)c1	13	-5	-11	6	-14	-3	·
Cc1cc2c(C(F)(F)F)cc(=O)oc2c2c1NCCC2	9	-1	-14	0	6	0	·
COc1cccc(-c2nnc3n2N=C(c2ccc(Cl)cc2)CS3)c1	·	-7	·	·	·	·	·
COc1ccc(Nc2nc(-c3c(C)nc4ncccn34)cs2)cc1	·	0	65*	3	6	0	87*
